The campaign covered roughly 31,000 compounds. About 360 (1.2%) were called active. The rule behind the calls is not given here. The list comes from a sample in which actives are over-represented; it also holds similar structures and randomly drawn compounds.

This assay deals with DNA-binding protein inhibitor ID-4 (Homo sapiens) (UniProt P47928). Put plainly: PubChem AID 624137.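 Note: a binder raises fluorescence above local background on the spot.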 To be noted: small molecule microarray, Flag-ID4 binding, fluorescence F/B.
DNA-binding protein inhibitor ID-4 (Homo sapiens), sequence (P47928 whole entry, looked up): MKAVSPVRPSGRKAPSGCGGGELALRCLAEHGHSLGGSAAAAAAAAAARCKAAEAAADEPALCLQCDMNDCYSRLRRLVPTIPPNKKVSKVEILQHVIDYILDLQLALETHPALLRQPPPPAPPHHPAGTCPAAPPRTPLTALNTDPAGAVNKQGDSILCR
`CC(C)NC(=O)N(C)C[C@@H]1Oc2c(cccc2N(C)C)C(=O)N([C@H](C)CO)C[C@@H]1C`: the compound was called inactive.

For the compound `COc1ccc(NC(=O)N[C@@H]2C=C[C@H](CC(=O)NC3CCC3)O[C@@H]2CO)cc1`, the outcome was inactive.

In the case of `C[C@@H]1CN([C@H](C)CO)C(=O)c2cc(C3=CCCC3)cnc2O[C@H]1CN(C)C`, the compound was classed as inactive.

Take `C[C@@H]1CN([C@@H](C)CO)S(=O)(=O)c2ccc(C#C[C@@H](C)O)cc2O[C@@H]1CN(C)C(=O)CN(C)C`: the compound was classed as inactive.

Regarding `C[C@@H]1CN([C@H](C)CO)C(=O)c2cc(-c3ccccc3F)cnc2O[C@H]1CN(C)C(=O)CN(C)C`, the result was inactive.

For the compound `O=C(C[C@@H]1C=C[C@@H](NC(=O)c2cccnc2)[C@H](CO)O1)NCCN1CCCCC1`, the compound was classed as inactive.

For `CO[C@@H](CN(C)S(=O)(=O)c1ccc(F)cc1)[C@H](C)CN(C(=O)Nc1ccccc1F)[C@@H](C)CO`, the compound was called inactive.

Take `C[C@@H]1CN([C@H](C)CO)C(=O)c2cc(C#CC3CC3)cnc2O[C@@H]1CN(C)Cc1ccccn1`: the outcome was inactive.

For the compound `C[C@@H]1CN([C@@H](C)CO)S(=O)(=O)c2ccc(C#CCN(C)C)cc2O[C@@H]1CN(C)CC1CC1`, the call was inactive.

In the case of `Cc1ccccc1-c1cnc2c(c1)C(=O)N([C@@H](C)CO)C[C@@H](C)[C@@H](CN(C)CC1CCOCC1)O2`, the outcome was inactive.

`CN1CCN(C(=O)C[C@H]2CC[C@@H](NC(=O)c3ccc4c(c3)OCO4)[C@H](CO)O2)CC1`: the result was inactive.

With `C[C@H]1CN([C@@H](C)CO)S(=O)(=O)c2ccc(-c3cccc(F)c3)cc2O[C@@H]1CN(C)C`, the call was inactive.

With `COCC#Cc1ccc2c(c1)O[C@H](CN(C)CC1CC1)[C@H](C)CN([C@H](C)CO)S2(=O)=O`, the result was inactive.

On to `O=C(N[C@@H]1CC[C@@H](CC(=O)N2CCc3ccccc3C2)O[C@H]1CO)C1CCC1`, for which the outcome was inactive.

In the case of `C[C@@H]1CN([C@H](C)CO)S(=O)(=O)c2ccc(-c3ccccc3)cc2O[C@@H]1CN(C)CC1CC1`, the compound was called inactive.

Take `CC(C)NC(=O)N(C)C[C@@H]1Oc2ccc(N(C)C)cc2C(=O)N([C@@H](C)CO)C[C@H]1C`: the call was inactive.

On to `CO[C@@H]1CN(C)C(=O)c2cc(NC(=O)c3ccccc3F)ccc2OC[C@@H](C)N(CC2CC2)C[C@H]1C`, for which the compound was called inactive.

With `C[C@@H](O)C#Cc1cnc2c(c1)C(=O)N([C@@H](C)CO)C[C@H](C)[C@@H](CN(C)CC1CCCCC1)O2`, the compound was classed as inactive.

As for `O=C(C[C@@H]1CC[C@H](NC(=O)Nc2cc(F)ccc2F)[C@H](CO)O1)NCc1ccncn1`, the compound was classed as inactive.

As for `O=C(C[C@H]1CC[C@@H](NC(=O)Nc2cc(F)ccc2F)[C@@H](CO)O1)NCc1ccncn1`, the call was inactive.

On to `CCC(=O)N[C@H]1CC[C@@H](CC(=O)NCc2cc(F)cc(F)c2)O[C@@H]1CO`, for which the compound was classed as inactive.

Take `COc1ccccc1-c1ccc2c(c1)O[C@H](CN(C)C(=O)c1cccnc1)[C@H](C)CN([C@@H](C)CO)S2(=O)=O`: the compound was called inactive.

Take `C[C@@H]1CN([C@@H](C)CO)C(=O)Cc2cc(NC(=O)CCC(F)(F)F)ccc2O[C@@H]1CN(C)C(=O)Nc1cccc2ccccc12`: the compound was called inactive.

`C[C@H](CO)N1C[C@H](C)[C@H](CN(C)CC2CCCC2)Oc2ncc(-c3ccc(F)cc3)cc2C1=O`: the compound was classed as inactive.

With `C[C@H]1CN([C@@H](C)CO)C(=O)c2cc(Br)cnc2O[C@@H]1CN(C)C(=O)c1ccccc1F`, the call was inactive.

Regarding `CO[C@@H]1CN(C)C(=O)c2ccc(NC(=O)C3CC3)cc2OC[C@@H](C)N(CC2CCOCC2)C[C@H]1C`, the call was inactive.

Regarding `O=C(c1cccc(S(=O)(=O)N2CCOCC2)c1)N(Cc1ccccc1)c1ccccn1`, the outcome was inactive.

On to `CCCC#Cc1ccc2c(c1)O[C@@H](CN(C)S(=O)(=O)c1cccc(OC)c1)[C@H](C)CN([C@@H](C)CO)S2(=O)=O`, for which the compound was called inactive.

On to `C[C@@H]1CN([C@H](C)CO)C(=O)c2cc(C#CCC3CCCC3)cnc2O[C@H]1CN(C)C(=O)c1cnccn1`, for which the outcome was inactive.

On to `CN(C)c1ccc2c(c1)[C@@H]1C[C@@H](CC(=O)NCc3ccccn3)O[C@H](CO)[C@@H]1O2`, for which the call was inactive.

Take `O=C(C[C@H]1C=C[C@H](NS(=O)(=O)c2ccc(F)cc2)[C@H](CO)O1)NCc1ccncn1`: the outcome was inactive.

As to `COc1ccc(CN(C)C[C@H]2Oc3ccc(NC(=O)Cc4ccccc4)cc3CC(=O)N([C@@H](C)CO)C[C@@H]2C)cc1`, the compound was called inactive.

With `CC(C)CC#Cc1cnc2c(c1)C(=O)N([C@@H](C)CO)C[C@H](C)[C@@H](CN(C)C(=O)c1ccc(F)cc1)O2`, the result was inactive.

For `C/C=C/c1ccc2c(c1)O[C@@H](CN(C)CC1CCOCC1)[C@@H](C)CN([C@H](C)CO)S2(=O)=O`, the outcome was inactive.

On to `Cc1ccc(-c2ccc3c(c2)O[C@H](CN(C)C)[C@@H](C)CN([C@@H](C)CO)S3(=O)=O)cc1`, for which the compound was called inactive.

Regarding `COC(=O)C[C@H]1CC[C@H](NC(=O)c2ccccc2)[C@@H](CO)O1`, the compound was called inactive.

Turning to `O=C(O)/C(=C/C(=O)c1ccc(F)cc1)Nc1ccc2[nH]c(=O)[nH]c2c1`, the outcome was inactive.

For `CC(=O)N(C)C[C@H]1Oc2cc(C#Cc3ccccc3F)ccc2S(=O)(=O)N([C@H](C)CO)C[C@@H]1C`, the compound was called inactive.

Take `O=[N+]([O-])c1ccccc1CN1CCN(Cc2cccc(Oc3ccccc3)c2)CC1`: the outcome was inactive.

Take `O=C(C[C@H]1CC[C@@H](NC(=O)Cc2ccccn2)[C@H](CO)O1)NCCc1ccccc1`: the compound was called inactive.

For the compound `CC(C)C#Cc1cnc2c(c1)C(=O)N([C@@H](C)CO)C[C@@H](C)[C@@H](CN(C)C(=O)c1cccc(F)c1)O2`, the result was inactive.

With `COc1ccc(CN(C)C[C@@H]2Oc3ccc(NC(=O)Nc4ccc5c(c4)OCO5)cc3CC(=O)N([C@H](C)CO)C[C@H]2C)cc1`, the outcome was active.

For `C[C@H](O)C#Cc1cnc2c(c1)C(=O)N([C@H](C)CO)C[C@@H](C)[C@H](CN(C)CC1CCCCC1)O2`, the compound was classed as inactive.

For the compound `C[C@H](CO)N1C[C@H](C)[C@H](CN(C)CC2CC2)Oc2cc(-c3ccc(F)cc3)ccc2S1(=O)=O`, the compound was classed as inactive.

Consider `N#Cc1c(NC(=O)CCn2cnc3ccccc3c2=O)sc2c1CCCC2`, for which the call was inactive.

For `COc1ccccc1-c1cnc2c(c1)C(=O)N([C@H](C)CO)C[C@@H](C)[C@@H](CN(C)Cc1ccncc1)O2`, the outcome was inactive.

Regarding `Cc1ccc(Cc2cncc(O)c2)cc1S(=O)(=O)O`, the compound was called active.

Regarding `O=C(CSc1nc(O)cc(=O)n1-c1ccccc1F)Nc1ccc(Cl)cc1Cl`, the compound was classed as inactive.

For `CCCN(C)C[C@H]1Oc2ncc(C#CC3CCCCC3)cc2C(=O)N([C@H](C)CO)C[C@@H]1C`, the compound was called inactive.

For the compound `O=C(CSc1nnnn1-c1ccccc1)Nc1ccccc1C(=O)c1ccccc1`, the outcome was inactive.

Take `C[C@@H]1CN([C@H](C)CO)C(=O)c2cc(-c3ccc(C#N)cc3)cnc2O[C@@H]1CN(C)CC1CC1`: the compound was called inactive.

On to `C[C@@H]1CN([C@@H](C)CO)C(=O)Cc2cc(NC(=O)Cc3cn(C)c4ccccc34)ccc2O[C@H]1CN(C)Cc1ccc(C(=O)O)cc1`, for which the result was inactive.

Take `Cc1c(NC(=O)/C(C#N)=C/c2ccccc2Cl)c(=O)n(-c2ccccc2)n1C`: the outcome was active.

In the case of `O=C(C[C@H]1CC[C@H](NS(=O)(=O)c2ccccc2)[C@H](CO)O1)NCc1ccncn1`, the call was inactive.

Take `CC(C)NC(=O)N(C)C[C@@H]1Oc2ncc(C#CC3CC3)cc2C(=O)N([C@@H](C)CO)C[C@H]1C`: the call was inactive.

In the case of `CN(C)C(=O)C[C@H]1C=C[C@@H](NC(=O)c2ccc(F)cc2)[C@@H](CO)O1`, the call was inactive.

With `C[C@H]1CN([C@@H](C)CO)C(=O)c2cc(-c3ccc(C#N)cc3)cnc2O[C@@H]1CN(C)Cc1ccncc1`, the outcome was active.

Take `CC(C)C#Cc1ccc2c(c1)O[C@@H](CN(C)CC1CCOCC1)[C@H](C)CN([C@H](C)CO)S2(=O)=O`: the outcome was inactive.

As to `C[C@H](CO)N1C[C@H](C)[C@@H](CN(C)C(=O)c2cnccn2)Oc2ncc(-c3ccccc3F)cc2C1=O`, the result was inactive.

As to `CCCN(C)C[C@@H]1Oc2cc(-c3cccc(C#N)c3)ccc2S(=O)(=O)N([C@@H](C)CO)C[C@@H]1C`, the outcome was inactive.

For the origin of these results see PubChem BioAssay AID624137 (Broad Institute, 2012).
